From PubChem
An excerpt weighted towards active compounds, which were near 21% of everything screened.
TDP1 cell noCPT: qHTS for Inhibitors of human tyrosyl-DNA phosphodiesterase 1 (TDP1): qHTS in cells in absence of CPT | DT40 Tdp1-/- hTDP1 cells, no CPT, ATP luminescence, 48 h | Potency, µM (doses to about 46.2 µM), for the others: top-dose activity change, negative = growth inhibition, hits mostly inhibitors | AID 686978, 2013 | 420,000 tested, 15% active; further: potency means the concentration at half of the fitted maximal effect; nearly all actives have a fitted effect of over 55% in size
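Cells were dispensed at 400 per well, compounds added by pin tool, plates incubated ≥48 hr at 37 °C, then CellTiter-Glo added for 30 min at room temperature before luminescence reading. Line: DT40 Tdp1-/- complemented with hTDP1; camptothecin omitted.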
RORgamma inh: ROR gamma (mouse) transcription inhibition. Drosophila S2 Gal4-RORgamma UAS-luciferase reporter, 20 h. 310,000 tested, 5.4% active. Potency, µM (series often up to 53.6 µM), for inactives: at the top dose activity change, negative = inhibition, usual class: inhibitors. AID 2551; further: potency means the concentration at half of the fitted maximal effect; nearly all actives have a fitted effect of over 60% in size
Target sequence (P51450 whole entry, looked up, the tested form may be a part): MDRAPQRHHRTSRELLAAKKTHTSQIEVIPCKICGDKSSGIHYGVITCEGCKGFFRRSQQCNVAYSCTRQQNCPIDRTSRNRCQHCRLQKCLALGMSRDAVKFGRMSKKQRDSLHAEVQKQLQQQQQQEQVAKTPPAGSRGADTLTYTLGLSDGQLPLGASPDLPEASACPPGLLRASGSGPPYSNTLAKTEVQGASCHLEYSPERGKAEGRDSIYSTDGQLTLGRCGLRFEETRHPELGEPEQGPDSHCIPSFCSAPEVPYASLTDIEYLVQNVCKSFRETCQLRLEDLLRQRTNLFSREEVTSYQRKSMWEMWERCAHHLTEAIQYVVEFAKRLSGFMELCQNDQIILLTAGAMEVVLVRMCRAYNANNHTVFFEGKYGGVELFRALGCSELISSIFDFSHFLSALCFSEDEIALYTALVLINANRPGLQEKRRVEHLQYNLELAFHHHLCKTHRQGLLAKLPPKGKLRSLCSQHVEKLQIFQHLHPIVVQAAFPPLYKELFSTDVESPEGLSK
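ROR gamma transcriptional activity was tracked as Gal4-UAS luciferase output in stably transfected Drosophila Schneider cells, with compound added 1 hr before 700 uM copper sulfate induction and a 20 hr ambient-temperature incubation.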
ELG1 DNA repair: inhibitors of ELG1-dependent DNA repair in HEK293T cells | 330,000 tested, 2.3% active | Potency, µM (doses to about 46.1 µM), without a hit: at the top dose activity change, negative = inhibition, actives largely listed as inhibitors | HEK293T ELG1-luciferase reporter, luminescence, 16 h; DNA damage induced by 5-fluorouridine; further: potency means the concentration at half of the fitted maximal effect; nearly all actives have a fitted effect of over 55% in size
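DMSO vehicle served as the neutral condition. Each well held 2,000 cells given 5-fluorouridine plus compound; after 16 hr at 37 °C/5% CO2, ONE-Glo was added and luciferase measured 30 min later.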
Gal4-VP16 FLuc: inhibits Gal4-VP16 luciferase reporter, ROR gamma counter-screen; Drosophila S2 Gal4-VP16 UAS-luciferase, luminescence, 20 h; Potency, µM (series often up to 53.6 µM), inactives show at the top dose activity, negative = inhibition, most hits filed as inhibitors; 310,000 tested, 3.5% active;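 further: Gal4-VP16 expression switched on by copper sulfate through the metallothionein promoter; potency means the concentration at half of the fitted maximal effect; nearly all actives have a fitted effect of over 50% in size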
TDP1 cell CPT: growth inhibition of DT40 Tdp1-/-;hTDP1 cells with camptothecin (screen for TDP1 inhibitors). chicken DT40 Tdp1-/-;hTDP1 cells + 20 nM CPT, ATP luminescence, 48 h. Potency, µM (titrated, usually from 46.2 µM), for the others: at the top dose activity change, negative = growth inhibition, most hits filed as inhibitors. 420,000 tested, 12% active. AID 686979; further: potency means the concentration at half of the fitted maximal effect; nearly all actives have a fitted effect of over 55% in size
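Chicken DT40 Tdp1-/- cells complemented with human TDP1, 400 cells/well, exposed to compounds plus 20 nM camptothecin for at least 48 h at 37 C; viability read as ATP content by CellTiter-Glo luminescence.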
IL1B secr inh: inhibitors of inflammasome signaling (IL-1 beta secretion); THP-1 LPS/ATP IL-1B secretion, AlphaLISA, 16 h; hits give low values; activity change, % at 57.5 µM; 360,000 tested, 4.7% active; AID 743279; in the data active means activity change below about -50%; inconclusive means mostly about -30% to -49%
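Secreted IL-1B measured by AlphaLISA bead assay after 16 h compound exposure of THP-1 cells; compounds (final up to 57.5 uM) added 1 h before LPS (250 ng/mL) and ATP (1.25 mM) stimulation; lower signal means less secretion.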
* hit, by the source's call; ? = inconclusive; nt = no result shown; [ ] = dose if it differs, or a comment. Unless noted, the call rests on the fitted dose curve; in most records, active means well fitted curve in the direction sought with a large enough effect; inconclusive means small, poorly fitted or top-dose-only effect, or another doubt; inactive means no such curve, though single readings can be large; an effect the other way counts as inactive or inconclusive. On the % scale 0 is the no-effect control and ±100 the full control effect.

SMILES	TDP1 cell noCPT	RORgamma inh	ELG1 DNA repair	Gal4-VP16 FLuc	TDP1 cell CPT	IL1B secr inh
CCOC(=O)c1sc(N2C(=O)C(O)=C(C(=O)c3ccco3)C2c2cccc([N+](=O)[O-])c2)nc1C (stereo unspecified)	8%	-3%	?	-7%	-18%	36
Cc1ccc(S(=O)(=O)NCC(=O)N(c2ccccc2)C(C(=O)NCc2ccccc2)c2ccco2)cc1 (stereo unspecified)	18µM*	44%	-14%	-5%	?	?
O=C(CN1CCC(NC(=O)Nc2ccc(F)cc2)CC1)Nc1ccccc1[N+](=O)[O-]	21µM*	25%	18µM*	24%	?	15
CCN(c1ccccc1)S(=O)(=O)c1cc(NC(=O)CN2CCN(C)CC2)ccc1Cl	?	nt	-6%	nt	?	-22
COc1ccc(NC(=O)c2cc([N+](=O)[O-])ccc2N2CCCCC2)cc1	21µM*	36%	?	-3%	21µM*	18
Cc1ccccc1C(=O)N1CCN(CCNC(=O)C(=O)Nc2ccc(Br)cc2)CC1	?	20%	21µM*	-3%	15µM*	0
COc1ccc(-c2cc(NC=O)c3ncc(-c4ccc(OC)c(OC)c4)n3c2)cc1OC	4.1µM*	nt	nt	nt	5.2µM*	-62*
CC(C)=CCC[C@](C)(O[C@@H]1O[C@H](CO[C@@H]2OC[C@@H](O)[C@H](O)[C@H]2O)[C@@H](O)[C@H](O)[C@H]1O)C1CC[C@]2(C)C1[C@H](O)CC1[C@@]3(C)CC[C@H](O[C@@H]4O[C@H](CO)[C@@H](O)[C@H](O)[C@H]4O)C(C)(C)C3CC[C@]12C (stereo partly specified)	-22%	nt	?	nt	?	5
O=C(COc1ccccc1)N(Cc1cccnc1)c1nc2c(F)cccc2s1	-17%	nt	nt	nt	-8%	nt
COc1ccc(-n2ncc(C(=O)NCCc3ccsc3)c2C2CCN(C(=O)OC(C)(C)C)CC2)cc1	?	nt	nt	nt	23µM*	nt
O=C(Cn1c(=O)nc(-c2ccccc2)c2ccccc21)N1CCN(c2ccc(F)cc2)CC1	-20%	nt	nt	nt	17%	nt
Cc1ccc(Cc2ccccc2C(=O)O)cc1	-8%	nt	nt	nt	-17%	7
O=C(CN1C(=O)COc2ccc(S(=O)(=O)N3CCCC3)cc21)NCCc1ccc(Cl)cc1	23µM*	nt	nt	nt	?	nt
CCN(C(=O)Cn1nnc2sc(-c3ccccc3)cc2c1=O)c1cccc(C)c1	?	nt	nt	nt	16µM*	nt
O=C(Nc1ccccc1F)Nc1ccccc1N1CCCCC1	-19%	6%	?	1%	4%	-6
Cc1ccc(-c2c(C(=O)N/N=C/c3ccoc3)nnn2-c2nonc2N)cc1	1%	11µM*	0%	?	-9%	-15
COc1ccccc1C(=O)NCCSc1c(C)[nH]c2ccccc12	23µM*	nt	nt	nt	16µM*	nt
CCOc1cc(N2CCOCC2)c(OCC)cc1NC(=O)Cc1ccc(OC)c(OC)c1	23µM*	36%	?	-23%	?	0
Cc1ccc(C(=O)Nc2nnc(C3CCCCC3)s2)o1	-18%	-13%	?	-16%	-12%	-19
NS(=O)(=O)c1cccc(NC(=O)COC(=O)c2ccccc2SCC(=O)N2CCCC2)c1	-22%	nt	-18%	nt	-3%	32
CC(=O)N1CCc2cc(S(=O)(=O)NC(C(=O)Nc3ccc4c(c3)OCCO4)C(C)C)ccc21 (stereo unspecified)	-11%	-2%	?	-9%	-1%	10
CC1(C)Cc2nc3sc4c(SCC(=O)O)ncnc4c3cc2CO1	?	8.9µM*	?	14µM*	-2%	-8
CC1Sc2ccc(S(=O)(=O)CCC(=O)N3CCN(c4ccccc4)CC3)cc2NC1=O (stereo unspecified)	-21%	12%	-16%	-10%	?	2
CCOC(=O)C(CC1=CS(=O)(=O)c2ccc(Cl)cc21)(NC(C)=O)C(=O)OCC	-10%	nt	nt	nt	4%	31
CCc1c(C)c2ccc(O)c(CN3CCN(c4ccccc4)CC3)c2oc1=O	21µM*	nt	nt	nt	15µM*	nt
SMILES	TDP1 cell noCPT	RORgamma inh	ELG1 DNA repair	Gal4-VP16 FLuc	TDP1 cell CPT	IL1B secr inh
O=c1c(-c2ccc(F)cc2)nc2cnc(N3CCOCC3)nc2n1C1CC1	16%	-12%	nt	-4%	3%	nt
COC(=O)c1cccc(Nc2ncnc3sccc23)c1	?	29%	?	-6%	21µM*	23
COC(=O)C[C@@H]1CC[C@H](NS(=O)(=O)c2cccc(F)c2)[C@@H](CO)O1	5%	nt	nt	nt	-8%	-1
COc1ccc(CNC(=S)Nc2ccc(Br)cc2)cc1	18µM*	10µM*	-5%	11µM*	?	21
CCN(CC)S(=O)(=O)c1cccc(-c2cn3cccnc3n2)c1	-12%	14%	?	-3%	-1%	32
CC(=O)N(C)Cc1ccc(C(=O)CSc2nnc(C3CC3)n2C2CC2)cc1	-20%	nt	12%	nt	0%	15
CCCCn1nc(C(=O)N(C)CC(=O)Nc2ccc(F)c(F)c2F)ccc1=O	0%	nt	24%	nt	-1%	10
CC(C)(C)c1ccc(-c2nc(SCC(=O)Nc3ccc(Cl)cc3)[nH]c(=O)c2C#N)cc1	-5%	nt	nt	nt	-24%	nt
Cc1c(C)c(C)c(S(=O)(=O)NCCC(=O)N2CCN(Cc3ccc(C#N)cc3)CC2)c(C)c1C	8.2µM*	nt	-17%	nt	16µM*	8
COc1ccc(NC(=O)CN(c2ccccc2)S(=O)(=O)c2ccccc2)c(OC)c1	?	27%	-18%	-15%	?	10
CS(=O)(=O)NCCCNc1ccc(Cl)cc1[N+](=O)[O-]	-24%	37%	12%	3%	-5%	-5
CCS(=O)(=O)Nc1ccc(-c2ccc(NS(=O)(=O)CC)c(OC)c2)cc1OC	?	?	23µM*	9%	-68%	-17
Cc1cccc(-c2nc3scc(CCNS(=O)(=O)c4ccc5c(c4)OCCO5)n3n2)c1	?	nt	nt	nt	23µM*	nt
O=S(=O)(c1ccc(OCC2CO2)cc1)c1ccc(OCC2CO2)cc1 (stereo unspecified)	2.1µM*	-15%	7%	3%	1.8µM*	-29
CCCCn1c(=N)c(C(=O)NC2CCCCC2)cc2c(=O)n3cccc(C)c3nc21	0%	nt	nt	nt	6%	nt
CN1CCO[C@H](c2ccccc2)c2ccccc2C1	nt	5%[2.98 µM]	nt	-14%[17 µM]	nt	nt
Cc1cnc(C(=O)Nc2cccc3cccnc23)cn1	0.0092µM*	0.079µM*	10%	0.2µM*	0.0073µM*	198
COc1ccc(-n2cnc3sc4c(c3c2=O)CCCC4)cc1	?	26%	?	-15%	?	-7
